Test in all cases: DAPPL (digital affinity profiling via proximity ligation, sequencing); 10 mM Tris-HCl pH 7.5, 50 mM NaCl, 1 mM DTT, 4% glycerol, room temperature, 30 min; GST-TFs on glutathione beads, 16-mer random dsDNA library, 0.1% formaldehyde crosslink after washing; high values mean tight binding
What all share (conditions): protein: recombinant; tags: N-terminal GST; dsDNA, one strand shown

One test concerns the target T1, FLI1 (Homo sapiens, UniProt Q01543 1-452).
T1 sequence: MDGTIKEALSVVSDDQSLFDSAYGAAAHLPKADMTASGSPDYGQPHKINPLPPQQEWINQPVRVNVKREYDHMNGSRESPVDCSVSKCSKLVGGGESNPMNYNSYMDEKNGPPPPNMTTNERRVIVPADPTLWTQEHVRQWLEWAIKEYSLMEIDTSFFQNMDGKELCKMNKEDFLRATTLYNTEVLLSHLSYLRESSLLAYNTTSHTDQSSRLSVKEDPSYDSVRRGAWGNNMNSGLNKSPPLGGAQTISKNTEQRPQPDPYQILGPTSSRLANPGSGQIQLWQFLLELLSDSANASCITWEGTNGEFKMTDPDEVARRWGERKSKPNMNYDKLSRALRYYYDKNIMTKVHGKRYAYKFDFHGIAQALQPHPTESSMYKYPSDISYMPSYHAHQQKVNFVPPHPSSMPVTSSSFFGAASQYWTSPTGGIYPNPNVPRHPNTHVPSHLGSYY
The gist of the method:
(§1)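 Binding signal is defined as a hexamer's read frequency for one factor over its frequency for the tag-only sample. To obtain reads, GST-fused human transcription factors were expressed in yeast, captured on glutathione beads, barcoded with DNA and pooled with that sample. Pools met 200 nmole of a 16-mer random double-stranded DNA library in Tris/NaCl/DTT/glycerol buffer for 30 min at room temperature before washing, 0.1% formaldehyde crosslinking, proximity ligation (BsaI/T4 ligase, 1 h, 37 °C), PCR and Illumina NextSeq500 sequencing.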

The next test deals with T2, ELK1 (Homo sapiens, UniProt P19419 1-428).
T2 sequence: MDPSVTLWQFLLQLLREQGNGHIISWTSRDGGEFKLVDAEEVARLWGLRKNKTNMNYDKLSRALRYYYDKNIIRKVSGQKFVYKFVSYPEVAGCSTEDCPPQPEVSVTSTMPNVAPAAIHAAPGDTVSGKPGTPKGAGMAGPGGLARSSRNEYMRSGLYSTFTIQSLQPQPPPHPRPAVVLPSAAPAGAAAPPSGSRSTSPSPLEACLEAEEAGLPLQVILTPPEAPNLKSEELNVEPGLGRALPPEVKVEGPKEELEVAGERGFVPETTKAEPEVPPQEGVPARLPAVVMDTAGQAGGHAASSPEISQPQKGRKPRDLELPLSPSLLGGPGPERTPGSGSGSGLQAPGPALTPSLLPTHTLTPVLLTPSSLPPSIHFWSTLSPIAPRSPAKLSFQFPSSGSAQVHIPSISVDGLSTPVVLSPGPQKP
The gist of the method: as §1

Another test deals with T3, GABPA (Homo sapiens, UniProt Q06546 1-454).
T3 sequence: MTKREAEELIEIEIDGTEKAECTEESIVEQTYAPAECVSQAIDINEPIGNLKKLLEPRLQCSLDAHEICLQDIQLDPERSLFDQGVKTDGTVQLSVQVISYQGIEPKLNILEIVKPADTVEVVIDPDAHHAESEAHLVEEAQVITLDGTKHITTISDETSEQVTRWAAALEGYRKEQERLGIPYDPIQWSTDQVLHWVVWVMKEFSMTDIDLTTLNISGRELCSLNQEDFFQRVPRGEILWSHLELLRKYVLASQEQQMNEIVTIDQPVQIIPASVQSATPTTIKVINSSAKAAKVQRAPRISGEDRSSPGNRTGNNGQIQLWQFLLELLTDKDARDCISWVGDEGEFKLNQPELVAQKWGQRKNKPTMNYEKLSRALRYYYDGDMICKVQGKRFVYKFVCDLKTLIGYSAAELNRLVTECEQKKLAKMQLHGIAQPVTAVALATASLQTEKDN
In short, it runs like this: as §1

Another test has as its target T4, ERG (Homo sapiens, UniProt P11308 1-479).
T4 sequence: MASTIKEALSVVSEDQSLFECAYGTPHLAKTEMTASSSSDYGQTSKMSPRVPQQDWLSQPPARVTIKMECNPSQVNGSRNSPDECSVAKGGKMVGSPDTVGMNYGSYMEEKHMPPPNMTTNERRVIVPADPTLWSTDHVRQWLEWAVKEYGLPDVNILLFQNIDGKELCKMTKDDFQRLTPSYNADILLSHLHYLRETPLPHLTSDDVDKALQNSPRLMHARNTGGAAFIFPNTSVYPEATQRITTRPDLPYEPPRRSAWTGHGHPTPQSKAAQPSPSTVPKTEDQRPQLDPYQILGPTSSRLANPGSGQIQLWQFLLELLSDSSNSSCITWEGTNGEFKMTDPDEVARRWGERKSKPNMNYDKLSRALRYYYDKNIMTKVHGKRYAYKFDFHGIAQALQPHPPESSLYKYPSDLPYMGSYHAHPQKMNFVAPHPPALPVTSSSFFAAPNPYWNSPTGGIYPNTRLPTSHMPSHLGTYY
The gist of the method: as §1

The next test deals with ELF1 (Homo sapiens, UniProt P32519 1-619). The gist of the method: as §1
ELF1, sequence (P32519 whole entry): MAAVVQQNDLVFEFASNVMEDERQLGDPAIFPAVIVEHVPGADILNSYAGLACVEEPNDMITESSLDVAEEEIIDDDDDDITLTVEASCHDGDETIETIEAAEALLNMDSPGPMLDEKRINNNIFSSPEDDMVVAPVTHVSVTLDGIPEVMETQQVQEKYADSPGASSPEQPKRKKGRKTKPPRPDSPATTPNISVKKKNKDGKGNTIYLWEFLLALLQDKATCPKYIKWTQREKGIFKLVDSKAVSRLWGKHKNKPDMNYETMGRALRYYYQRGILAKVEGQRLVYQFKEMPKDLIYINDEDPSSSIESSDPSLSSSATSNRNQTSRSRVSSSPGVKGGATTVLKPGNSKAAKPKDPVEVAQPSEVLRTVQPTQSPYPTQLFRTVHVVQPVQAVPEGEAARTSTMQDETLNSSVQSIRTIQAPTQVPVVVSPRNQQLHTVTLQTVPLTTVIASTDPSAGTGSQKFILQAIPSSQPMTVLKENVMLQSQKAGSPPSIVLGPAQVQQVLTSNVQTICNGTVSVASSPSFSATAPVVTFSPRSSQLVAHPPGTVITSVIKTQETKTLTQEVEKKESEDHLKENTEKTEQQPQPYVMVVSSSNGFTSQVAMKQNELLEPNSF
For another test, the target named is T5, EHF (Homo sapiens, UniProt Q9NZC4 1-300).
T5 sequence: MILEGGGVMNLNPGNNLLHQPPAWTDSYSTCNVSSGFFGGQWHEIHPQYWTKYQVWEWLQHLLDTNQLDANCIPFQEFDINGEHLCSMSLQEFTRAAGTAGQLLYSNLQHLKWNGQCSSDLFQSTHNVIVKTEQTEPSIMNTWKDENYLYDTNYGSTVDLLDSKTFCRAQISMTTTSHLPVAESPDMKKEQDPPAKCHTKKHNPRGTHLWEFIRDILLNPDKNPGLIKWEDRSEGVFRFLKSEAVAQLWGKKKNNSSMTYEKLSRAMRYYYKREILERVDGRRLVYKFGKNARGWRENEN
In short, it runs like this:
as §1

Another test deals with SPI1 (Homo sapiens, UniProt P17947 1-270). In short, it runs like this:
as §1

The next test has as its target SPIB (Homo sapiens, UniProt Q01892 1-262). In short, it runs like this:
as §1

The target of the next test is T6, ELK3 (Homo sapiens, UniProt P41970 1-407).
T6 sequence: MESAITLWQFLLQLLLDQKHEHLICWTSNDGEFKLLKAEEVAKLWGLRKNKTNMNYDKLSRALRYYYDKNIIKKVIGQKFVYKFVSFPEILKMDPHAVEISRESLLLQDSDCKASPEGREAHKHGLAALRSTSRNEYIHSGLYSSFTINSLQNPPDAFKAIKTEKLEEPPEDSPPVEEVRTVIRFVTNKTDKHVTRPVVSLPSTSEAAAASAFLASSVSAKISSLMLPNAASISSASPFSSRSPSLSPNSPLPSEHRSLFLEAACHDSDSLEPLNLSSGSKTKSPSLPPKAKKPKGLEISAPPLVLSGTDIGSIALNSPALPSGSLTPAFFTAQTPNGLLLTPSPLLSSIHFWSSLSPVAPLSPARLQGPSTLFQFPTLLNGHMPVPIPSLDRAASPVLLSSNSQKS
In short, it runs like this:
as §1

In paper PMC7862700, “An all-to-all approach to the identification of sequence-specific readers for epigenetic DNA modifications on cytosine” one finds binding signal data, which are given here for 8 sequences.

SPIB, sequence (Q01892 whole entry): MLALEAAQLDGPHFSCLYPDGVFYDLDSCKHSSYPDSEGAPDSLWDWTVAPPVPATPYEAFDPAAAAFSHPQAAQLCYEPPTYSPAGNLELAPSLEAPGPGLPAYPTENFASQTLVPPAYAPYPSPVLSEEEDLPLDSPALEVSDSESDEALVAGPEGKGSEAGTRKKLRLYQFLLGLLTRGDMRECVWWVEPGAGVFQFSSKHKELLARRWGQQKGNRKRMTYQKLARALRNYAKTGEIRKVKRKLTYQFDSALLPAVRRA

Take TATCAC: the binding signal with FLI1 is 1.33 fold enrichment (6-mer frequency, TF over GST control); in the test with ELK1 it was 1.25 fold enrichment (6-mer frequency, TF over GST control); with GABPA, 1.04 fold enrichment (6-mer frequency, TF over GST control); with ERG it was 1.17 fold enrichment (6-mer frequency, TF over GST control); in the test with ELF1, 1.3 fold enrichment (6-mer frequency, TF over GST control); with EHF, 1.19 fold enrichment (6-mer frequency, TF over GST control). The binding signal in the test with SPI1 is 1.28 fold enrichment (6-mer frequency, TF over GST control); in the test with SPIB, 1.22 fold enrichment (6-mer frequency, TF over GST control); in the test with ELK3, 1.23 fold enrichment (6-mer frequency, TF over GST control).

Take TAATAG: the binding signal in the test with FLI1 was 1.24 fold enrichment (6-mer frequency, TF over GST control); with ELK1 it was 1.15 fold enrichment (6-mer frequency, TF over GST control); with GABPA, 1.09 fold enrichment (6-mer frequency, TF over GST control); with ERG, 1.11 fold enrichment (6-mer frequency, TF over GST control); in the test with ELF1 it was 1.2 fold enrichment (6-mer frequency, TF over GST control); with EHF, 1.25 fold enrichment (6-mer frequency, TF over GST control). Besides, the binding signal is 1.2 fold enrichment (6-mer frequency, TF over GST control) in the test with SPI1; 1.29 fold enrichment (6-mer frequency, TF over GST control) in the test with SPIB; 1.06 fold enrichment (6-mer frequency, TF over GST control) with ELK3.

Take CCTTCC: the binding signal is 2.45 fold enrichment (6-mer frequency, TF over GST control) in the test with FLI1; 2.68 fold enrichment (6-mer frequency, TF over GST control) with ELK1; 2.22 fold enrichment (6-mer frequency, TF over GST control) in the test with GABPA; 3.03 fold enrichment (6-mer frequency, TF over GST control) with ERG; 2.39 fold enrichment (6-mer frequency, TF over GST control) with ELF1; 2.75 fold enrichment (6-mer frequency, TF over GST control) with EHF. Further, the binding signal is 2.48 fold enrichment (6-mer frequency, TF over GST control) with SPI1; 2.75 fold enrichment (6-mer frequency, TF over GST control) with SPIB; 2.47 fold enrichment (6-mer frequency, TF over GST control) with ELK3.

TCTTAA: the binding signal with FLI1 was 1.18 fold enrichment (6-mer frequency, TF over GST control); with ELK1, 1.13 fold enrichment (6-mer frequency, TF over GST control); with GABPA, 1.16 fold enrichment (6-mer frequency, TF over GST control); with ERG, 1.21 fold enrichment (6-mer frequency, TF over GST control); with ELF1, 1.23 fold enrichment (6-mer frequency, TF over GST control); in the test with EHF, 1.09 fold enrichment (6-mer frequency, TF over GST control). The binding signal with SPI1 is 1.23 fold enrichment (6-mer frequency, TF over GST control); in the test with SPIB, 1.23 fold enrichment (6-mer frequency, TF over GST control); with ELK3, 1.23 fold enrichment (6-mer frequency, TF over GST control).

Turning to TGGCTC, the binding signal with FLI1 is 1.4 fold enrichment (6-mer frequency, TF over GST control); with ELK1, 1.43 fold enrichment (6-mer frequency, TF over GST control); with GABPA, 1.47 fold enrichment (6-mer frequency, TF over GST control); in the test with ERG it was 1.43 fold enrichment (6-mer frequency, TF over GST control); with ELF1, 1.46 fold enrichment (6-mer frequency, TF over GST control); in the test with EHF it was 1.34 fold enrichment (6-mer frequency, TF over GST control). Further, the binding signal with SPI1 is 1.16 fold enrichment (6-mer frequency, TF over GST control); in the test with SPIB, 1.39 fold enrichment (6-mer frequency, TF over GST control); with ELK3, 1.3 fold enrichment (6-mer frequency, TF over GST control).

Regarding ATGGCA, the binding signal was 1.26 fold enrichment (6-mer frequency, TF over GST control) with FLI1; 1.22 fold enrichment (6-mer frequency, TF over GST control) with ELK1; 1.26 fold enrichment (6-mer frequency, TF over GST control) in the test with GABPA; 1.27 fold enrichment (6-mer frequency, TF over GST control) with ERG; 1.24 fold enrichment (6-mer frequency, TF over GST control) in the test with ELF1; 1.35 fold enrichment (6-mer frequency, TF over GST control) with EHF. Moreover, the binding signal is 1.21 fold enrichment (6-mer frequency, TF over GST control) with SPI1; 1.19 fold enrichment (6-mer frequency, TF over GST control) in the test with SPIB; 1.22 fold enrichment (6-mer frequency, TF over GST control) in the test with ELK3.

For CGTTTC, the binding signal was 1.76 fold enrichment (6-mer frequency, TF over GST control) in the test with FLI1; 1.68 fold enrichment (6-mer frequency, TF over GST control) with ELK1; 1.69 fold enrichment (6-mer frequency, TF over GST control) with GABPA; 1.98 fold enrichment (6-mer frequency, TF over GST control) with ERG; 1.71 fold enrichment (6-mer frequency, TF over GST control) with ELF1; 1.83 fold enrichment (6-mer frequency, TF over GST control) in the test with EHF. The binding signal with SPI1 is 1.79 fold enrichment (6-mer frequency, TF over GST control); with SPIB it was 1.75 fold enrichment (6-mer frequency, TF over GST control); in the test with ELK3, 1.72 fold enrichment (6-mer frequency, TF over GST control).

As to AAGCCT, the binding signal is 1.21 fold enrichment (6-mer frequency, TF over GST control) with FLI1; 1.22 fold enrichment (6-mer frequency, TF over GST control) in the test with ELK1; 1.24 fold enrichment (6-mer frequency, TF over GST control) with GABPA; 1.21 fold enrichment (6-mer frequency, TF over GST control) in the test with ERG; 1.25 fold enrichment (6-mer frequency, TF over GST control) with ELF1; 1.16 fold enrichment (6-mer frequency, TF over GST control) with EHF. Besides, the binding signal in the test with SPI1 was 1.14 fold enrichment (6-mer frequency, TF over GST control); with SPIB, 1.22 fold enrichment (6-mer frequency, TF over GST control); with ELK3 it was 1.25 fold enrichment (6-mer frequency, TF over GST control).
